High-throughput results (PubChem)
Rows were chosen to be rich in hits. Some 0.75% of all compounds tested hit in one or more screens of this group.
BioA inh = blocks M. tuberculosis BioA enzyme activity; purified M. tuberculosis BioA enzyme, plate reader; inhibition, % at 9.99 µM; hit rate 0.096% among 360,000; in the data active means inhibition above about 40%
TcdB inh = inhibitors of Clostridioides difficile toxin B glycohydrolase; P18177; TcdB glycohydrolase enzymatic assay, plate reader; inhibition, % at 9.99 µM; hit rate 0.24% among 350,000; in the data active means inhibition above about 10%
Sa ugtP lethal = compounds lethal to S. aureus RN4220 ugtP deletion mutant; OD600 growth, 16 h; growth inhibition, % (no concentration beside the values); hit rate 0.54% among 330,000; in the data active means growth inhibition above about 68%;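 further: plate controls were untreated wells for no effect and antibiotic for full effect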
Mtb hypoxia rep = Mtb hypoxia fluorescent reporter inhibition; M. tuberculosis hypoxia-regulated fluorescent reporter, fluorescence; fluorescence inhibition, % (test concentration not listed); hit rate 0.1% among 300,000; AID 1159583; in the data active means fluorescence inhibition mostly above about 23%, no sharp cut-off; inactive means mostly below about 17%
Y pestis TopoI = Y. pestis Topo-I inhibition via cleavage products | hit rate 0.064% among 360,000 | activity, % at 10 µM | AID 504884 | Y. pestis Topo-I cleavage product accumulation, plate reader; in the data active means activity above about 50%, passing the limit was not always enough
Sa RN4220 lethal = kills Staphylococcus aureus RN4220; S. aureus RN4220 growth, OD600, 16 h; inhibition, % (test concentration not listed); hit rate 0.33% among 330,000; in the data active means inhibition above about 85%;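 further: plate controls were untreated cells for no effect and reference antibiotic for full effect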
* = called active by the depositor; . = not tested or not shown.

SMILES | BioA inh | TcdB inh | Sa ugtP lethal | Mtb hypoxia rep | Y pestis TopoI | Sa RN4220 lethal
FC(F)(F)c1ccc(C2C3CN(Cc4ccc(-c5ccccc5)cc4)C(c4ccccc4)C34CC2(c2cccnc2)C4)cc1 (centres undefined) | . | . | 0 | -3 | . | 5
O=[N+]([O-])c1ccc(NC(=S)NCCc2ccc(Cl)cc2)cc1 | . | . | 100* | -9 | -24 | 101*
COC(CC(O)CC(O)COCc1ccccc1)OC (centres undefined) | . | . | 4 | 2 | . | 5
CC(C)Cn1c(=O)c(C(=O)N/N=C/c2cccc(F)c2)c(O)c2ccccc21 | -1 | 2 | . | . | -5 | .
CC(NC(=O)c1nc[nH]c1C(=O)N1CCN(C(=O)OC(C)(C)C)CC1)C(=O)OC(C)(C)C (centres undefined) | . | . | 8 | 10 | . | 8
Cc1nn(C)c(C(=O)N/N=C/c2cccnc2)c1Cl | 44* | 0 | . | . | 7 | .
Clc1ccc(C[n+]2c(-c3ccccc3)cc(-c3ccccc3)cc2-c2ccccc2)cc1 | 31 | 2 | 100* | . | 13 | 100*
Cc1c(NC(=S)NN=C/C=C/c2ccc([N+](=O)[O-])cc2)c(=O)n(-c2ccccc2)n1C | . | . | 88* | 1 | . | 1
Cn1c(SCC(=O)Nc2nc3ccccc3s2)nnc1-c1ccccc1 | -1 | . | 9 | -1 | -8 | 0
CCC(C)C1CN(C(C)CN2CCCC2CN2C(N)=NCC2Cc2ccccc2)C(=N)N1CCCC1CCCC1 (centres undefined) | . | . | 100* | . | . | 100*
COc1ccc(CN(C)C(=O)c2ccc(NS(=O)(=O)c3ccccc3)cc2)c(OC)c1 | -2 | -1 | 45 | 4 | 32 | 2
C[C@@H]1O[C@@H](O[C@H]2[C@H](Oc3cc(O)c4c(c3)OC(c3ccc(O)cc3)CC4=O)O[C@H](CO)[C@@H](O)[C@@H]2O)[C@H](O)[C@H](O)[C@H]1O (some centres undefined) | 0 | 1 | . | . | 1 | .
C[C@@H]1CN([C@H](C)CO)S(=O)(=O)c2ccc(-c3ccncc3)cc2O[C@@H]1CN(C)Cc1ccc(Oc2ccccc2)cc1 | -1 | 11* | . | . | . | .
Cc1ccc(C#CC[N+]2(CC#Cc3ccc(C)cc3)CCCCC2)cc1 | . | 1 | 96* | 18 | 17 | 4
O=C1C=C(c2ccccc2)CC(c2cccs2)C1n1cnc([N+](=O)[O-])c1 (centres undefined) | . | . | -4 | . | -2 | 0
CC(O)C1CNC(=O)C(=O)N1CCC12CC3CC(CC(C3)C1)C2 (centres undefined) | . | . | -1 | 3 | . | 2
COc1cc(C=NNC(=O)c2cccnc2)cc2c1OCO2 | . | . | 1 | 2 | . | -3
COc1ccc(COC(=O)NN=C(C)CC(=O)NCc2ccc(Cl)cc2)cc1 | . | . | 6 | 18 | . | 3
Clc1ccccc1-c1nc(NN=Cc2cccnc2)c2ccccc2n1 | . | . | -3 | . | . | 2
O=C(NN=Cc1ccc2cccnc2c1)c1nc2ccccc2c(=O)[nH]1 | . | . | 13 | -6 | . | 1
Cn1ncc(Br)c1C(=O)N/N=C/c1cccc(OC2CSC2)c1 | . | 31* | . | . | 20 | .
O=C(CC(=O)c1ccccc1O)c1cccc(F)c1 | . | . | 96* | . | -3 | 79
COc1ccc(C2CC=C(C(=O)O)C(c3ccc(F)cc3)N2S(=O)(=O)c2ccc(C)cc2)cc1OC (centres undefined) | . | . | 2 | 8 | . | 4
CCOc1ccc(Oc2c(C=NNC(=O)C3CC3)c(C)nn2-c2ccccc2)cc1 | . | . | -13 | 15 | . | 2
CCN1/C(=C/C=C/c2oc3ccc4ccccc4c3[n+]2CC)Oc2ccc3ccccc3c21 | . | . | 99* | 13 | . | 98*
SMILES | BioA inh | TcdB inh | Sa ugtP lethal | Mtb hypoxia rep | Y pestis TopoI | Sa RN4220 lethal
CC(=NOC(=O)c1ccc(OC(C)C)cc1)c1ccc(C)c(C)c1 | . | . | 56 | . | . | -7
Cc1ccc2c(c1)N(C)/C(=C/c1cccc[n+]1C)S2 | 0 | 1 | 101* | . | -12 | 46
CCOc1ccc(N2C(=O)CC(N3CCN(c4ccc(C(=O)c5ccncc5)cc4)CC3)C2=O)cc1 (centres undefined) | -2 | . | 0 | . | 82* | 0
CCCCCCCCNC(=O)/C(C#N)=C/c1ccccc1[N+](=O)[O-] | 0 | 0 | 91* | -12 | 12 | 67
Cc1cc(O)c2c(c1)C(=O)C13C(=C2O)C(=O)[C@H]2[C@@H](O)[C@@H]1[C@H]1[C@H](O)[C@@H]3C(=O)C3=C(O)c4c(O)cc(C)cc4C(=O)C312 (some centres undefined) | 0 | . | 97* | . | 403* | 98*
C[C@@H]1CN([C@@H](C)CO)C(=O)c2c(c3ccccc3n2C)-c2ccccc2CO[C@@H]1CN(C)C | 0 | 20* | . | . | . | .
Cn1cc(S(=O)(=O)CC(=O)N2CCCc3ccccc32)c2ccccc21 | 0 | 11* | -8 | 9 | 1 | -4
CC[n+]1c(/C=C/N(C)c2ccccc2)oc2ccc(Cl)cc21 | 11 | -3 | . | . | 4 | .
CC1(C)SC2C(NC(=O)C(N)c3ccccc3)C(=O)N2C1C(=O)OC1OC(=O)c2ccccc21 (centres undefined) | . | . | 101* | 22 | . | 100*
COc1ccc(C=Nn2c(-c3cc(C)[nH]n3)n[nH]c2=S)cc1 | . | . | 20 | 11 | . | 3
O=C(N/N=C/c1ccccn1)c1ccc([N+](=O)[O-])cc1Cl | 2 | 11* | . | . | 3 | .
CNC(=O)N(O)C1N(/N=C/c2cccs2)C(=S)SC1(C)C (centres undefined) | . | 10* | . | . | -2 | .
CCCCCCNC(=O)c1cccc(-c2ccc(C)c3ccccc23)n1 | 1 | 0 | 90* | 11 | 6 | -4
CC(C)(C)c1ccc2c(c1)OC(C(=O)NN=Cc1ccc([N+](=O)[O-])o1)CO2 (centres undefined) | . | . | 100* | 8 | . | 100*
CC1c2cccc(O)c2C(O)=C2C(=O)C3(O)C(O)=C(C(N)=O)C(=O)C(N(C)C)C3C(O)C21 (centres undefined) | . | . | 100* | . | . | 98*
Cc1cc(C)c2nc(N3C(=O)C(O)=C(C(=O)c4ccco4)C3c3cccc(O)c3)sc2c1 (centres undefined) | 1 | 1 | 88* | 1 | 12 | 54
O=C(CC(=O)c1ccccc1O)c1ccc(F)cc1 | . | . | 90* | -1 | -2 | 84
O=c1cc(-c2ccccc2Cl)oc2ccc([N+](=O)[O-])c(O)c12 | 0 | 2 | 100* | 2 | 1 | 99*
CCCCC(=O)NC(=S)Nc1ccccc1N1CCCCC1 | -3 | . | 84* | 6 | 2 | -1
CCCOc1cccc(C(=O)NC(=S)Nc2ccc(N3CCN(C)CC3)cc2)c1 | . | 0 | 95* | 22 | 13 | 9
Cc1cccc(-n2c(C)cc(C=NNC(N)=S)c2C)c1 | . | . | 14 | . | . | 5
O=C(O)C1CCC1C(=O)Nc1nc(-c2ccc(Cl)s2)cs1 (centres undefined) | -1 | 0 | 14 | 2 | -4 | 1
CC(Oc1ccc(Cl)cc1)C(=O)Nc1ccccc1N1CCOCC1 (centres undefined) | -1 | 3 | 4 | 8 | 32 | 2
Cc1cc(C(=O)COC(=O)c2ccco2)c(C)n1Cc1ccco1 | . | 2 | 0 | 2 | 5 | 5
